This note sets out measurements from ChEMBL document CHEMBL3988442, “University of Dundee, Small-Polar-MMV Screening Library” (2021).

For some of these results: Potency and affinity values are given separately.

Holding throughout (design): scale not given: direction of the effect not stated beside the values
In assay [1] the target is Protein translocase subunit SecA (Escherichia coli (strain K12)) (UniProt P10408). Kind of assay: Assay to Identify E. coli SecA ATPase Inhibitors. The class given is functional. To be noted: 30 µM.
Sequence of Protein translocase subunit SecA (Escherichia coli (strain K12)) (P10408 whole entry): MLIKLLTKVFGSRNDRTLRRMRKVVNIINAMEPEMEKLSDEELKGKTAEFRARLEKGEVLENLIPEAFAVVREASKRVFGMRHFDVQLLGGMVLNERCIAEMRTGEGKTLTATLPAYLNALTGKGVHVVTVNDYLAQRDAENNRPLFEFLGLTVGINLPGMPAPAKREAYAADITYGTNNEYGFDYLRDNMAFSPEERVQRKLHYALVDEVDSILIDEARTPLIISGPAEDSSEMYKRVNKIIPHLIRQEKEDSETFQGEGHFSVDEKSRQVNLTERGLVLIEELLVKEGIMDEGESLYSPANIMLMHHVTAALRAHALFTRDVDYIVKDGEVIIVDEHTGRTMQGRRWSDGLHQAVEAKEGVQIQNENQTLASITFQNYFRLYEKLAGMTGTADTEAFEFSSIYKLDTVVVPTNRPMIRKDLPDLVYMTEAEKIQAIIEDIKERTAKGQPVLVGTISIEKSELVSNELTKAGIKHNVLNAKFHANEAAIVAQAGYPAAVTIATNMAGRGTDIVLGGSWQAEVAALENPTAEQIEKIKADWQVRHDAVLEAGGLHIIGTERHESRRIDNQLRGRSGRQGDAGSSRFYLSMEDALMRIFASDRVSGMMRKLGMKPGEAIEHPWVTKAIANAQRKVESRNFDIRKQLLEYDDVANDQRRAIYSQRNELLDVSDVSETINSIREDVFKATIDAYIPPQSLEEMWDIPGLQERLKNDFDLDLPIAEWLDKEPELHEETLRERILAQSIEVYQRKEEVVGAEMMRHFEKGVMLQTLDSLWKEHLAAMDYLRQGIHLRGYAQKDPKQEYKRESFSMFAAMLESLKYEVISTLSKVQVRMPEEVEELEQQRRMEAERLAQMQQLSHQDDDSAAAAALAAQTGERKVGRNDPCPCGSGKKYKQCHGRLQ
For assay [2], the target named is T1, Ubiquitin-activating enzyme e1, putative (Leishmania donovani (strain BPK282A1)) (UniProt E9BSI1).
T1 sequence (whole entry): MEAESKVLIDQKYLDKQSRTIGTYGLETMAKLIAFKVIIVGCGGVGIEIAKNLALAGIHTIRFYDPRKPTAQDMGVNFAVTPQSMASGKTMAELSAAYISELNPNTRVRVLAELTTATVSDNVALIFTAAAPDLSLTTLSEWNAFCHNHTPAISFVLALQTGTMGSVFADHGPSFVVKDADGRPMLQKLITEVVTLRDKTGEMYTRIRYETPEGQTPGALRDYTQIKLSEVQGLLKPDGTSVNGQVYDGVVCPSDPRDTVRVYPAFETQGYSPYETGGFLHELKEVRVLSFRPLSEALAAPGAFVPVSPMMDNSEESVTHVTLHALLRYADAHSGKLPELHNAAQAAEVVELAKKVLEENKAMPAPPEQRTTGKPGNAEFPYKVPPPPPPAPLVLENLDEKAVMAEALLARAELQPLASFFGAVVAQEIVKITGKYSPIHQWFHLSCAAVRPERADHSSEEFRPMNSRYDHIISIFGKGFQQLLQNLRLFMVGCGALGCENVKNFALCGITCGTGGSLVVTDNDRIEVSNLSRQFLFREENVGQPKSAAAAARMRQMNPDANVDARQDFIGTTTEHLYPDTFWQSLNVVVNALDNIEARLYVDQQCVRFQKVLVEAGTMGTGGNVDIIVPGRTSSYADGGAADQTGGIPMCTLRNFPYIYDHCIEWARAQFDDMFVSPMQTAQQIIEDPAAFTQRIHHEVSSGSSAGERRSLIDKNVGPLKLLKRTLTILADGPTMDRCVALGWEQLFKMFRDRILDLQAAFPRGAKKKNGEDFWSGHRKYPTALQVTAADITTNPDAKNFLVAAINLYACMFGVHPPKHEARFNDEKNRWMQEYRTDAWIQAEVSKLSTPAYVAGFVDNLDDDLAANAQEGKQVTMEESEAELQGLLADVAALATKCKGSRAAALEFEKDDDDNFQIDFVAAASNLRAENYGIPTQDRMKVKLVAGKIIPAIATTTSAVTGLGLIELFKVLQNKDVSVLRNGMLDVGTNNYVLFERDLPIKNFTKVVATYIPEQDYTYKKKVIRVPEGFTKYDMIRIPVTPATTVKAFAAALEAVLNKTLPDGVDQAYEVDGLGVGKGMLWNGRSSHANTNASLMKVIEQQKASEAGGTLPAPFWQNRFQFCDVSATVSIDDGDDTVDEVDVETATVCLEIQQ
Kind of assay: Leishmania donovani Ubiquitin Activating Enzyme (LdE1). The class given is functional. The note with it: 30 µM.

Assay [3] deals with AMP-activated protein kinase, AMPK (Homo sapiens) (UniProt P54646+O43741+P54619+Q9UGJ0+Q9Y478+Q13131+Q9UGI9). Kind of assay: AMP-dependent Kinase enzyme assay. An in vitro enzyme assay that detects ADP turnover that is directly proportional to AMPK activity. This uses naive AMPK that is activated during the assay with MK-8722. The note with it: 30 µM. The class given is functional.

Assay [4] has as its target Sialic acid-binding Ig-like lectin 9 (Homo sapiens) (UniProt Q9Y336). Kind of assay: Hs-Siglec9 ALPHAscreen SOP 20170721. To be noted: 10 µM.
In the next assay the test system is Trypanosoma cruzi. Kind of assay: Trypanosoma cruzi phosphomannomutase and mannose-1-phosphate guanylyltransferase assay. The note with it: 10 µM. It is filed as functional.
Assay [5] concerns the target T2, Arginase-2, mitochondrial (Homo sapiens) (UniProt P78540).
T2 sequence (whole entry): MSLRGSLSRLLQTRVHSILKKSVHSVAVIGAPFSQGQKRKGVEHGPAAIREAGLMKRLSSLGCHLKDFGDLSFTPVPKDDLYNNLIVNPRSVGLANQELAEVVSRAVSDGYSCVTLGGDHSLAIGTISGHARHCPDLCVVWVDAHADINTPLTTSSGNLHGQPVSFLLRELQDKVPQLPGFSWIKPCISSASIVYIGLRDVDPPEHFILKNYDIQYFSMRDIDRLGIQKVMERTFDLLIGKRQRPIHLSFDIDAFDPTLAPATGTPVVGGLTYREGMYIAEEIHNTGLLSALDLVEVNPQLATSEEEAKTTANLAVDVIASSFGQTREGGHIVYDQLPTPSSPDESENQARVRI
Kind of assay: in vitro enzyme assay to detect the production of urea directly proportional to the activity of Arginase II. Further: in the data most compounds retested in dose-response had high values. The class given is functional. To be noted: 33.3 µM.

For assay [6], the target named is T3, Proteasome subunit beta (Trypanosoma cruzi) (UniProt O96673).
T3 sequence (whole entry): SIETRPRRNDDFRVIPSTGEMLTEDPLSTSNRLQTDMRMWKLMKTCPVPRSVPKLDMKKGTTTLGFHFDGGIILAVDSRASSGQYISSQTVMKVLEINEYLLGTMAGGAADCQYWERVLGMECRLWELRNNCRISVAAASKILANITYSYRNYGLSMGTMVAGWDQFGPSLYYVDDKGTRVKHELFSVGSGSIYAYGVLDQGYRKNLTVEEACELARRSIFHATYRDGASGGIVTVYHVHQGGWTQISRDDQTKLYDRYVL
Kind of assay: Trypanosoma cruzi proteasome chymotrypsin-like activity (TcProtChymo) assay. Further: in the data most compounds retested in dose-response had high values. It is filed as functional. The note with it: 9.37 µM.

For a further assay, the species on record is Homo sapiens. Kind of assay: To identify inhibition of the IFN signalling (Jak-Stat) pathway via expression of an eGFP reporter gene under the control of an IFN-stimulated response element (ISRE) containing MxA promoter. The class given is functional. The note with it: 30 µM.
Assay [7] deals with T4, Tyrosyl-tRNA synthetase, putative (Trypanosoma cruzi (strain CL Brener)) (UniProt Q4DSP6).
T4 sequence (whole entry): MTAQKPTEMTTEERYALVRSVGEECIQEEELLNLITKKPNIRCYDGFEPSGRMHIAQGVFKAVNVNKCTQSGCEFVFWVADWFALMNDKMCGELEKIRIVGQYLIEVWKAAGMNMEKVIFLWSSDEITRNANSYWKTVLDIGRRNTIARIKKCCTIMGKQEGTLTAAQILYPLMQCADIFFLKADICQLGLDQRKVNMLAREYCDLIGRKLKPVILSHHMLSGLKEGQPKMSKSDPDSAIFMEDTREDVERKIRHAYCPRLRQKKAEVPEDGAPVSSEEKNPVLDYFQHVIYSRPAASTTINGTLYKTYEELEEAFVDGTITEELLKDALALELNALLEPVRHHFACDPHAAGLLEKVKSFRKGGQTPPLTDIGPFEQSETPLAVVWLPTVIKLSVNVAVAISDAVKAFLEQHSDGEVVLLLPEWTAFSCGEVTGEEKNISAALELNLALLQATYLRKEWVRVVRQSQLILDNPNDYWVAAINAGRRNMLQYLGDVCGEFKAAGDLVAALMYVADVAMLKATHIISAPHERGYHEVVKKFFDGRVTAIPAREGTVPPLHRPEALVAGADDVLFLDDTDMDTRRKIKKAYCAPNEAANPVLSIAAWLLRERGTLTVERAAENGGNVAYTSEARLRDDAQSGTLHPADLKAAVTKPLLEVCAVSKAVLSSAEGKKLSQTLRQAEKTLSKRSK
Kind of assay: Trypanosoma cruzi tyrosyl tRNA synthetase (TcYRS) _High Tyrosine SOP. Further: in the data most compounds retested in dose-response had high values. It is filed as functional. The note with it: 30 µM.

The target of assay [8] is T4, Tyrosyl-tRNA synthetase, putative (Trypanosoma cruzi (strain CL Brener)). Kind of assay: Trypanosoma cruzi tyrosyl tRNA synthetase (TcYRS) SOP. The class given is functional. To be noted: 30 µM.
The target in assay [9] is Chromo domain-containing protein 1 (Saccharomyces cerevisiae (strain ATCC 204508 / S288c) (Baker's yeast)) (UniProt P32657). Kind of assay: ScCHD-1 Enzyme Inhibition Assay. Further: in the data most compounds retested in dose-response had high values. The class given is functional. To be noted: 30 µM.
Sequence of Chromo domain-containing protein 1 (Saccharomyces cerevisiae (strain ATCC 204508 / S288c) (Baker's yeast)) (P32657 whole entry, the tested form may be a part): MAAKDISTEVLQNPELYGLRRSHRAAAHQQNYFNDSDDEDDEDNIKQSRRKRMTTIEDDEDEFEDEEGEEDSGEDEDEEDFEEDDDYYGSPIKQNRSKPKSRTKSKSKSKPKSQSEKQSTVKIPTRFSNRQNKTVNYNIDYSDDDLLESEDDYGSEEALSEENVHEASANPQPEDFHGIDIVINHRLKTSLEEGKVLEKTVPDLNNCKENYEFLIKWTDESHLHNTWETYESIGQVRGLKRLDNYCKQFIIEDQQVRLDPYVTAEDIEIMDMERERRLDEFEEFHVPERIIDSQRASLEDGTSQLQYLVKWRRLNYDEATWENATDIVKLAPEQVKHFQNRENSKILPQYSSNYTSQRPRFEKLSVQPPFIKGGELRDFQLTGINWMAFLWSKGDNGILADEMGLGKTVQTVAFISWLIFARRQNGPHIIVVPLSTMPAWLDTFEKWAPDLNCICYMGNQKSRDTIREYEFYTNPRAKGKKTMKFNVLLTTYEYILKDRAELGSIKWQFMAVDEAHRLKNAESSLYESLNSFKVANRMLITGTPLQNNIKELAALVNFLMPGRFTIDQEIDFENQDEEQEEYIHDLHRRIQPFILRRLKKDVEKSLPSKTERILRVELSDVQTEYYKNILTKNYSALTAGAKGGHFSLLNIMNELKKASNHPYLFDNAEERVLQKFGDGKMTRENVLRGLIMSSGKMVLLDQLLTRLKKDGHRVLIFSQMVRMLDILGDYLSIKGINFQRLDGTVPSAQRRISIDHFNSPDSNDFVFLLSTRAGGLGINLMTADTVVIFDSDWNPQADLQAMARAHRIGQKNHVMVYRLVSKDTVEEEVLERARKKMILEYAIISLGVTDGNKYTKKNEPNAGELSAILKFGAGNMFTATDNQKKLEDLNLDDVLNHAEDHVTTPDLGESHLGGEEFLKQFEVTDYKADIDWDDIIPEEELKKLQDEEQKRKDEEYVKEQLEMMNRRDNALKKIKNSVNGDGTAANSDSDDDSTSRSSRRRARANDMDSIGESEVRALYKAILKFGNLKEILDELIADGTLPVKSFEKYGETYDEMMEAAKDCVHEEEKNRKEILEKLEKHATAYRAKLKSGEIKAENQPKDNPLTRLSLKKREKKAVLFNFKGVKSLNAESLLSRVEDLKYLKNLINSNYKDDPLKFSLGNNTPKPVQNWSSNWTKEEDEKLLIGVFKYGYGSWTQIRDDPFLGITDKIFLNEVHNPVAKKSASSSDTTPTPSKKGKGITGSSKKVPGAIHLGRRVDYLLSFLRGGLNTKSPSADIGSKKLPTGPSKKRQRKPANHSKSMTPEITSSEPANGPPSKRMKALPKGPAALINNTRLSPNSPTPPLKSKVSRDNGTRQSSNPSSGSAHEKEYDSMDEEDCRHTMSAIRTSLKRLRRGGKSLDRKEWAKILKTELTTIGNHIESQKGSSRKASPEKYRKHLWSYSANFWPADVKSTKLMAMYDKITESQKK

Sequence of Sialic acid-binding Ig-like lectin 9 (Homo sapiens) (Q9Y336 whole entry): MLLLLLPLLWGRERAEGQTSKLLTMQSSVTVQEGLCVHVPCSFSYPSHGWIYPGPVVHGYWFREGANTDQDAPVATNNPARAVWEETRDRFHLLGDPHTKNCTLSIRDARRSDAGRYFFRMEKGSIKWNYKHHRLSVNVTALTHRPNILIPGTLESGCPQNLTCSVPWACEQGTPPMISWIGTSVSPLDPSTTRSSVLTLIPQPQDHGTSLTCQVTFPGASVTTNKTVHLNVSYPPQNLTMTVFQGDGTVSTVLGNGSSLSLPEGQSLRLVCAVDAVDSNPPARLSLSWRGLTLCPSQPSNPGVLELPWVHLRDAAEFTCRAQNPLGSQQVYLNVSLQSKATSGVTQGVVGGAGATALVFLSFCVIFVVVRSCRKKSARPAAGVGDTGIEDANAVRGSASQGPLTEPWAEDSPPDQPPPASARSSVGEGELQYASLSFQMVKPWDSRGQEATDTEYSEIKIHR

As for `Cc1occc1C(=O)N1CCC2(CCC(=O)N(CC(N)=O)C2)CC1`, the Percent Effect is -6.56% in [1]; -4.17% in assay [2]; 0.341% in [3]; 3.65% in [4]; -3.6% in the assay with Trypanosoma cruzi; 2.21% in assay [5]. The Percent Effect in assay [6] is 10.9%; in the assay listed under Homo sapiens, 3%; in assay [7], -2.1%; in assay [8], -7.69%; in assay [9], -2.07%.
For `c1cnc(N2CCC3(CCN(Cc4ccncc4)CC3)CC2)nc1`, the Percent Effect in [1] was -0.982%; in [2], 0%; in assay [3], 7.11%; in assay [4] it was 7.41%; in the assay on Trypanosoma cruzi it was -2.25%; in [5], -4.14%. In addition, the Percent Effect is 13.1% in [6]; -0.931% in the assay filed under Homo sapiens; 1.08% in [7]; 5.13% in assay [8]; 13% in [9].
With `CCn1ccnc1CN1CCN(C(C)C(=O)NC2CCCCC2)CC1` (stereo unspecified), the Percent Effect is -6.02% in [1]; 5.26% in assay [2]; -1.96% in [3]; -3.82% in assay [4]; -7.71% with Trypanosoma cruzi; 0.766% in assay [5]. Further, the Percent Effect in [6] was 5.68%; in the assay listed under Homo sapiens, 24.7%; in assay [7], -3.43%; in assay [8] it was -4.88%; in [9], 5.81%.
`COc1cccc(OCCNC(=O)CN2CCN(C)CC2C)c1` (stereo unspecified): the Percent Effect in [1] was -4.33%; in [2], 13.5%; in assay [3] it was -5.8%; in assay [4], 15%; with Trypanosoma cruzi it was 6.59%; in assay [5] it was -2.77%. For the same compound, the Percent Effect was 7.54% in [6]; 11.6% in the assay listed under Homo sapiens; 3.96% in [7]; 18.3% in assay [8]; -8.99% in [9].
Take `Cc1nc(C)n(CC2CN(Cc3cccc(C(N)=O)c3)CCO2)n1` (stereo unspecified): the Percent Effect is -1.88% in assay [1]; -5.41% in assay [2]; 5.74% in assay [3]; -4.05% in assay [4]; -4.69% in the assay on Trypanosoma cruzi; 0% in assay [5]. Further, the Percent Effect in [6] is 9.72%; in the assay listed under Homo sapiens, -7.92%; in assay [7], 5.94%; in assay [8], 6.1%; in [9] it was 7.72%.
`NC(=O)Cc1ccc(NC(=O)C2CCOCC2)cc1`: the Percent Effect in assay [1] is -3.03%; in assay [2] it was 10.8%; in assay [3], -5.71%; in [4] it was -1.1%; in the assay on Trypanosoma cruzi it was -7.52%; in assay [5] it was 2.03%. Also, the Percent Effect in assay [6] was 11.5%; in the assay listed under Homo sapiens, 19.3%; in assay [7] it was 5.94%; in assay [8] it was 15.8%; in assay [9], -1.7%.
Take `Cn1cc(N2CCC(NC(=O)c3c(F)cccc3F)C2=O)cn1` (stereo unspecified): the Percent Effect in [1] was -7.01%; in assay [2], -2.7%; in assay [3], 0.96%; in assay [4] it was -8.23%; with Trypanosoma cruzi, -1.66%; in assay [5], -0.744%. Further, the Percent Effect was 0.258% in [6]; -14.2% in the assay listed under Homo sapiens; 0% in assay [7]; 1.24% in assay [8]; 0.00639% in [9].
As to `CC(C)c1nnc(NC(=O)NCc2ccnc(N(C)C)c2)s1`, the Percent Effect in assay [1] is 0.949%; in [2] it was 8.86%; in [3] it was 3.28%; in assay [4], -0.716%; in the assay on Trypanosoma cruzi it was -2.77%; in assay [5], 8.39%. Moreover, the Percent Effect is 15.8% in assay [6]; 30.7% in the assay listed under Homo sapiens; 1.04% in assay [7]; 7.59% in assay [8]; -17.6% in assay [9].
Regarding `CCc1nnc2n1CCN(C(=O)c1ccc(-c3ccco3)nc1C)C2`, the Percent Effect in [1] is -6.22%; in assay [2], 17.7%; in [3], -3.04%; in assay [4], 13.8%; in the assay on Trypanosoma cruzi it was 5.57%; in assay [5] it was -2.28%. Also, the Percent Effect in assay [6] was 12.5%; in the assay listed under Homo sapiens it was 2.35%; in assay [7], 10.3%; in [8] it was 16.5%; in assay [9], -9.52%.
Take `CC(Cn1cccn1)NC(=O)Nc1nnc(C2CC2)s1` (stereo unspecified): the Percent Effect in assay [1] is -8.16%; in assay [2], 13%; in assay [3], 2.37%; in assay [4] it was 7.36%; with Trypanosoma cruzi, 1.12%; in [5] it was -0.356%. For the same compound, the Percent Effect in assay [6] is -0.845%; in the assay filed under Homo sapiens it was 10.7%; in [7] it was 7.77%; in assay [8] it was 12.2%; in assay [9], -5.78%.
On to `CN(C)C(=O)CO[C@@H]1CC[C@H]2[C@H]1OCCN2C(=O)C1CCOCC1`, for which the Percent Effect is -1.1% in assay [1]; 2.7% in [2]; -6.25% in assay [3]; -1.21% in assay [4]; -3.52% in the assay with Trypanosoma cruzi; 2.08% in assay [5]. The Percent Effect in assay [6] came out at 13.8%; in the assay listed under Homo sapiens, 21%; in assay [7] it was 9.9%; in assay [8] it was 8.54%; in assay [9], 2.17%.
